{"source": "PubChem BioAssay (NCATS)", "key": {"[1]": {"assay": "qHTS Assay for Identifying Gametocytocidal Compounds (AID 743244); note: potency is the fitted concentration of half-maximal effect;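 for max response: % is set by controls: 0 for no effect and ±100 for the full control effect; actives lower the fluorescent signal which means gametocytes are killed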", "conditions": "P. falciparum 3D7 stage III-V gametocytes, alamarBlue, 72 h; max response: active compounds read low", "in_short": "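Viability read-out was resazurin reduction (alamarBlue, 24 h) measured at Ex 525/Em 598 nm. Beforehand, late-stage (III-V) 3D7 P. falciparum gametocytes at 20,000 cells/well were incubated with compound 72 h at 37C under 5% CO2.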"}, "[2]": {"assay": "P-glycoprotein substrates identified in KB-8-5-11 adenocarcinoma cell line, qHTS therapeutic library screen (AID 1346987); note: series mostly up to about 44 µM; % is set by controls: 0 for no effect and ±100 for the full control effect; nearly all actives have a fitted effect of over 65% in size", "in_short": "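Luminescence from CellTiter-Glo, read 5 min after addition, quantified survival of KB-8-5-11 (P-gp-overexpressing) cells exposed to compounds for 72 h. AC50 was derived from concentration-response curves.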"}, "[3]": {"assay": "qHTS of pediatric cancer cell lines to identify multiple opportunities for drug repurposing: Primary screen for SJ-GBM2 cells (AID 1347091); note: potency is the fitted concentration of half-maximal effect", "conditions": "SJ-GBM2 viability, CellTiter-Glo luminescence, 48 h", "in_short": "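Cell viability, CellTiter-Glo luminescence; 500-1,000 cells/well, 8- or 11-point titration, 48 h compound exposure at 37 degrees C, 5% CO2. Controls: DMSO neutral, bortezomib 2.3 µM final as positive.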"}, "[4]": {"assay": "qHTS assay for cell viability of HEK293 cells (AID 743288); note: % is set by controls: 0 for no effect and ±100 for the full control effect; nearly all actives have a fitted effect of over 50% in size", "conditions": "ATP luminescence (CellTiter-Glo), 18 h, active compounds read low", "in_short": "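HEK293, 18 h, 37 C, ATP luminescence. Cells at 2,000/well were allowed at least 5 h to settle before dosing; CellTiter-Glo developed 30 min at RT.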"}, "[5]": {"assay": "qHTS assay for cell viability of the p53RE-bla HCT-116 cell line (AID 743292); note: % is set by controls: 0 for no effect and ±100 for the full control effect; nearly all actives have a fitted effect of over 55% in size", "in_short": "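Viability of compound-treated p53RE-bla HCT-116 cells is taken from ATP-dependent luciferase luminescence. Treatment lasts 16 h at 37 C after a 5 h settling period; detection follows 30 min at room temperature.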"}}, "note": "Where “and” joins values, the source holds several entries; their conditions need not be identical. Identical values can stand only once. Inconclusive results are not listed. A number with no mark means an inactive call. Calls of active or inactive are those of the source. Calls come from the whole dose curve; as a rule, active = well fitted curve in the direction sought with a large enough effect; inconclusive = small, poorly fitted or top-dose-only effect, or another doubt; inactive = no such curve, though single readings can be large; an effect the other way counts as inactive or inconclusive. Where a SMILES comes first, the peptide text is derived from it. Bridges are numbered along the chain shown (N, C = ends).", "data": [{"smiles": "Cc1cc(-n2c(=O)[nH]c(=O)n(C)c2=O)ccc1Oc1ccc(S(=O)(=O)C(F)(F)F)cc1", "values": [{"measurement": "max response", "setting": "[1]", "value": -1.23, "unit": "%"}]}, {"smiles": "CC1(C)S[C@@H]2[C@H](NC(=O)[C@H](N)c3ccccc3)C(=O)N2[C@H]1C(=O)OCOC(=O)[C@@H]1N2C(=O)C[C@H]2S(=O)(=O)C1(C)C", "values": [{"measurement": "max response", "setting": "[1]", "value": 8.04, "unit": "%"}, {"measurement": "Potency", "setting": "[2]", "value": "inactive"}]}, {"smiles": "CO/N=C(\\C(=O)N[C@@H]1C(=O)N2C(C(=O)OCOC(=O)C(C)(C)C)=C(/C=C\\c3scnc3C)CS[C@H]12)c1csc(N)n1", "values": [{"measurement": "max response", "setting": "[1]", "value": -6.43, "unit": "%"}]}, {"smiles": "COc1ccc(C2NC(=S)N3C(c4ccc(OC)c(OC)c4)NC(=S)N23)cc1OC", "note": "(configuration not stated)", "values": [{"measurement": "Potency", "setting": "[1]", "value": "0.0023 µM (active)"}, {"measurement": "Potency", "setting": "[2]", "value": "inactive"}]}, {"smiles": "Oc1cccc(-c2c3nc(c(-c4cccc(O)c4)c4ccc([nH]4)c(-c4cccc(O)c4)c4nc(c(-c5cccc(O)c5)c5ccc2[nH]5)CC4)C=C3)c1", "values": [{"measurement": "max response", "setting": "[1]", "value": "-1.27% and -6.31%"}, {"measurement": "Potency", "setting": "[3]", "value": "21.1 µM (active)"}]}, {"smiles": "CC(=O)[C@@]1(O)CC[C@H]2[C@@H]3C=C(Cl)C4=CC(=O)CC[C@]4(C)[C@H]3CC[C@@]21C", "values": [{"measurement": "max response", "setting": "[1]", "value": -4.61, "unit": "%"}]}, {"smiles": "CCOC(=O)[C@H](CCc1ccccc1)N[C@@H](C)C(=O)N1CC2(C[C@H]1C(=O)O)SCCS2", "values": [{"measurement": "max response", "setting": "[1]", "value": 8.21, "unit": "%"}]}, {"smiles": "COC1=C(C(=O)O)N2C(=O)[C@@H](NC(=O)[C@H](N)C3=CCC=CC3)[C@H]2SC1", "values": [{"measurement": "max response", "setting": "[1]", "value": -12.6, "unit": "%"}, {"measurement": "Potency", "setting": "[2]", "value": "inactive"}]}, {"smiles": "COc1ccc(CNCC(O)COc2ccc3[nH]c(=O)ccc3c2)cc1OC", "note": "(configuration not stated)", "values": [{"measurement": "max response", "setting": "[1]", "value": -1.67, "unit": "%"}, {"measurement": "Potency", "setting": "[2]", "value": "inactive"}]}, {"smiles": "COC(C)=O", "values": [{"measurement": "max response", "setting": "[1]", "value": 1.99, "unit": "%"}, {"measurement": "max response", "setting": "[4]", "value": -4.96, "unit": "%"}, {"measurement": "outcome", "setting": "[5]", "value": "inactive"}, {"measurement": "Potency", "setting": "[2]", "value": "inactive"}]}, {"smiles": "CCCCCCCCCC(=O)O", "values": [{"measurement": "max response", "setting": "[4]", "value": "-4.02% and 2.71%"}, {"measurement": "outcome", "setting": "[5]", "value": "inactive"}]}, {"smiles": "CCCCCCCC/C=C\\CCCCCCCC(=O)OC[C@@H](O)[C@H]1OC[C@H](O)[C@H]1O", "values": [{"measurement": "max response", "setting": "[1]", "value": -9.22, "unit": "%"}, {"measurement": "max response", "setting": "[4]", "value": -9.48, "unit": "%"}, {"measurement": "outcome", "setting": "[5]", "value": "inactive"}, {"measurement": "Potency", "setting": "[2]", "value": "inactive"}]}, {"smiles": "CN(C)CCOc1ccccc1Cc1ccccc1", "note": "(tested in a mixture with another compound)", "values": [{"measurement": "max response", "setting": "[1]", "value": 6.62, "unit": "%"}]}, {"smiles": "CC(C(=O)O)c1ccc(C2CCCCC2)c2ccccc12", "note": "(configuration not stated)", "values": [{"measurement": "max response", "setting": "[1]", "value": 16, "unit": "%"}, {"measurement": "Potency", "setting": "[2]", "value": "inactive"}]}, {"smiles": "CCOc1ccc(N=C(C)Nc2ccc(OCC)cc2)cc1", "values": [{"measurement": "max response", "setting": "[1]", "value": -5.06, "unit": "%"}]}, {"smiles": "NCCCC[C@H](NC(=O)[C@@H]1CCCN1C(=O)[C@@H]1CSSC[C@H](NC(=O)CNC(=O)CNC(=O)CN)C(=O)N[C@@H](Cc2ccc(O)cc2)C(=O)N[C@@H](Cc2ccccc2)C(=O)N[C@@H](CCC(N)=O)C(=O)N[C@@H](CC(N)=O)C(=O)N1)C(=O)NCC(N)=O", "note": "(H-GGGCYFQNCPKG-NH2; disulfide 4-9)", "values": [{"measurement": "max response", "setting": "[1]", "value": -2, "unit": "%"}, {"measurement": "Potency", "setting": "[2]", "value": "inactive"}]}, {"smiles": "c1ccc2c(CCC3CCNCC3)c[nH]c2c1", "values": [{"measurement": "max response", "setting": "[1]", "value": -9.29, "unit": "%"}]}, {"smiles": "Cn1nnnc1SCC1=C(C(=O)O)N2C(=O)[C@@H](NC(=O)[C@H](OC=O)c3ccccc3)[C@H]2SC1", "values": [{"measurement": "max response", "setting": "[1]", "value": 10.2, "unit": "%"}, {"measurement": "Potency", "setting": "[2]", "value": "inactive"}]}, {"smiles": "CN(C)Cc1ccccc1", "values": [{"measurement": "max response", "setting": "[1]", "value": 9.16, "unit": "%"}, {"measurement": "max response", "setting": "[4]", "value": 0.0798, "unit": "%"}, {"measurement": "outcome", "setting": "[5]", "value": "inactive"}, {"measurement": "Potency", "setting": "[2]", "value": "inactive"}]}, {"smiles": "CN1CCN(C2=Nc3ccccc3Cc3ccccc32)CC1", "values": [{"measurement": "max response", "setting": "[1]", "value": 2.36, "unit": "%"}]}, {"smiles": "CCCCCCCC(=O)CC[C@@H]1[C@@H](C/C=C\\CCCC(=O)OC(C)C)[C@@H](O)C[C@H]1O", "values": [{"measurement": "max response", "setting": "[1]", "value": 0.0052, "unit": "%"}]}, {"smiles": "CC(=O)OC[C@H]1O[C@@H](O[C@H]2[C@H](O)[C@@H](OC(=O)c3ccccc3C(=O)O)[C@H](O)O[C@@H]2COC(C)=O)[C@H](O)[C@@H](OC(=O)c2ccccc2C(=O)O)[C@@H]1O", "values": [{"measurement": "max response", "setting": "[1]", "value": -3.61, "unit": "%"}]}, {"smiles": "CC(=O)S[C@@H]1CC2=CC(=O)CC[C@]2(C)[C@H]2CC[C@@]3(C)[C@@H](CC[C@@]34CCC(=O)O4)[C@H]12", "values": [{"measurement": "max response", "setting": "[1]", "value": 15.7, "unit": "%"}, {"measurement": "outcome", "setting": "[5]", "value": "inactive"}]}]}
